Compound activity from PubChem BioAssay.
MCL1-BIM inh: inhibitors of MCL1 binding to BIM-BH3, primary screen, biochemical, fluorescence polarization; Induced myeloid leukemia cell differentiation protein Mcl-1 (Homo sapiens), Q07820; GST-MCL1 / FITC-Bim-BH3 fluorescence polarization; inhibition, % at 10.9 µM; 320,000 compounds, 0.68% hits; AID 2057, 2009;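 active = inhibition above the mean inhibition of all tested compounds plus 3 SD, set per campaign, cut at about 40% in these data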;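 also: higher means more loss of mP so more displacement of Bim peptide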
Target sequence (Q07820 whole entry, looked up): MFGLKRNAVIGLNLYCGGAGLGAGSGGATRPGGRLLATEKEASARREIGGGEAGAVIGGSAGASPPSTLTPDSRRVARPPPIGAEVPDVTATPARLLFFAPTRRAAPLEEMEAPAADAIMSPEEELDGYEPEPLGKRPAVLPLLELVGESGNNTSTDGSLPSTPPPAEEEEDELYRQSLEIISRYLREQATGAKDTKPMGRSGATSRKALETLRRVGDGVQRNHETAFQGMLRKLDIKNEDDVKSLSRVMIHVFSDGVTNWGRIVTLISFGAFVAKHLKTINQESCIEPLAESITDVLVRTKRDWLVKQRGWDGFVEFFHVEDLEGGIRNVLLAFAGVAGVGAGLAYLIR
Mcl1 Noxa PPI: Mcl-1/Noxa binding inhibitors, primary screen, biochemical, TR-FRET, 1536-well | 220,000 compounds, 1.5% hits | inhibition, % at 21.7 µM | TR-FRET Mcl-1/Noxa peptide binding, 2 h | Induced myeloid leukemia cell differentiation protein Mcl-1 (Homo sapiens), Q07820;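 active = compounds that cut the protein-peptide binding signal by more than 50% relative to plate controls in a single-dose test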;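 also: His-tagged Mcl-1 with rhodamine Noxa BH3 peptide and terbium anti-His antibody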
14-3-3 Bad inh: inhibitors of 14-3-3 zeta/Bad binding, primary screen, biochemical, TR-FRET, bovine 14-3-3 zeta; AID 781, 2007; 14-3-3 protein zeta/delta (Bos taurus), P63103; TR-FRET 14-3-3zeta/Dy647-pBad peptide displacement, 1 h; 220,000 compounds, 0.71% hits; inhibition, % at 21.7 µM;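 active = inhibition above about 70%, limit read from the data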
Target sequence (P63103 whole entry, looked up): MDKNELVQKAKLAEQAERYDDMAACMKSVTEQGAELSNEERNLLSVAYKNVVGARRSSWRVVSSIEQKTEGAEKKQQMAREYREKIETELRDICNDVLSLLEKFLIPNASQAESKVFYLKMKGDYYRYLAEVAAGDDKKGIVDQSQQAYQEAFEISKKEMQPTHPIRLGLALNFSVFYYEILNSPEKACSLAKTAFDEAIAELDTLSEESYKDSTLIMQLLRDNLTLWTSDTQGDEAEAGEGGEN
Bim-Mcl-1: inhibitors of Bim peptide binding to Mcl-1, primary screen, biochemical, bead-based flow cytometry, multiplex. Bim peptide-Mcl-1 binding. AID 1009, 2008. 190,000 compounds, 0.1% hits. Induced myeloid leukemia cell differentiation protein Mcl-1 (Homo sapiens), Q07820. inhibition, % at 10 µM; in the data active = inhibition above about 40%
Mcl1 Bid PPI: Mcl-1/Bid binding inhibitors, primary screen, biochemical, TR-FRET, 1536-well. AID 1021, 2008. 220,000 compounds, 0.97% hits. inhibition, % at 21.7 µM. Induced myeloid leukemia cell differentiation protein Mcl-1 (Homo sapiens), Q07820. TR-FRET Mcl-1/Bid-Dy647 peptide binding;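 active = compounds that cut the binding signal by more than half at the single screening dose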;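 also: His-tagged Mcl-1 with europium anti-His antibody binding Bid BH3 peptide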
eIF4E-4G inh: eIF4E–eIF4G protein interaction inhibitors, primary screen, biochemical, uHTS, TR-FRET, eIF4GI fragment; Eukaryotic translation initiation factor 4E (Mus musculus) + Eukaryotic translation …; TR-FRET eIF4E-eIF4GI(517-606) binding, 2 h; inhibition, % at 21.7 µM; 220,000 compounds, 0.37% hits; AID 782, 2007;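 active = inhibition above about 30%, limit read from the data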
Numbers stand for hits; i = inactive; nt = no result given. This is a sample that favours compounds with a hit; in the whole collection about 2.6% have one here.

SMILES	MCL1-BIM inh	Mcl1 Noxa PPI	14-3-3 Bad inh	Bim-Mcl-1	Mcl1 Bid PPI	eIF4E-4G inh
CC(C)c1oc(=O)cc2c1[C@@H](O)[C@H]1OC(=O)[C@@]3(C)C[C@@H](O)[C@@H](O)[C@@]2(C)C13 (stereo not given in full)	i	i	i	i	i	i
CCN1C(=O)N(CC)C(=O)C2(Cc3ccccc3N3CCN(c4ccccc4)CC32)C1=O (stereo not given)	i	i	i	nt	i	i
N#CC(Br)Br	i	nt	nt	nt	nt	nt
CCN1C(=O)/C(=C/c2ccc3c(c2)CCN3CCCCl)C(=O)NC1=S	i	80.9	i	i	i	i
COc1cccc(CCNCc2ccc(SC)cc2)c1	i	i	i	i	i	i
CCN1C(=O)/C(=C\c2ccc([N+](=O)[O-])s2)C(=O)NC1=S	nt	93.7	94.3	i	i	i
CCCCOc1ccc(CN2CCN(CC)CC2)cc1	i	i	85.7	i	i	i
COc1cc(N2CCOCC2)ccc1/C=C1\C(=O)NC(=O)N(Cc2cccs2)C1=O	i	i	i	i	i	i
O=P(O)(O)C#Cc1ccccc1	nt	i	i	i	96.4	i
CCOc1cc2c(cc1OCC)-n1cccc1C(c1ccc(C(C)C)cc1)NC2 (stereo not given)	i	nt	nt	nt	nt	nt
C=CCN1C(=O)/C(=C/c2ccc(Br)s2)C(=O)NC1=S	i	nt	nt	nt	nt	nt
COC(=O)C1=CO[C@@H](C)[C@H]2CN3CC[C@]4(C(=O)Nc5ccccc54)[C@@H]3C[C@H]12	i	nt	nt	nt	nt	nt
C/C(=N\N1CCCCCC1)c1c(O)n(-c2ccccc2C)c(=O)[nH]c1=O	i	i	i	nt	i	i
Cc1cc(N2CCCCC2)ccc1C=C1C(=O)N(C)C(=S)N(C)C1=O	i	68.4	i	i	i	i
C=C(c1ccccc1)P(=O)(O)O	i	i	i	i	i	i
COP(=O)(CC(=O)O)c1ccccc1 (stereo not given)	i	i	i	95	i	i
O=c1c2ccccc2[se]n1-c1ccccc1	i	i	i	i	i	77.2
COC(=O)c1c(C)[nH]c(C(=O)C(C)[N+]23CCN(CC2)CC3)c1C (stereo not given)	i	i	80.6	i	73.6	i
Cc1ccc(Cn2nc(C)c(C=O)c2Cl)cc1	i	i	i	i	i	i
Cc1nn(CCC#N)c2c1P(=S)(N1CCCC1)OC(c1ccc(F)cc1)=N2 (stereo not given)	i	i	i	i	i	32.5
O=C(c1ccc(-c2ccccc2)cc1)C1CCCN(Cc2ccn[nH]2)C1 (stereo not given)	i	i	i	i	i	i
c1cncc(C2Nc3cccc4cccc(c34)N2)c1	i	79.1	i	nt	i	i
CN1CCN2c3ccc(N)cc3CC3(C(=O)NC(=O)NC3=O)C2C1 (stereo not given)	nt	i	96	nt	97	93
Cc1ccc(-c2nc(N(C)C3CCN(C)CC3)c3ccccc3n2)cc1	i	62.9	i	i	i	i
CN1CCN(c2ccc(S(C)(=O)=O)cc2[N+](=O)[O-])CC1	i	i	i	i	i	i
SMILES	MCL1-BIM inh	Mcl1 Noxa PPI	14-3-3 Bad inh	Bim-Mcl-1	Mcl1 Bid PPI	eIF4E-4G inh
Clc1ccc(N2CC2c2ccncc2)cc1 (stereo not given)	i	nt	nt	nt	nt	nt
CC1Oc2cc3c(-c4c(O)cc(O)c5c(O)c6c(cc45)OC(C)C(C)C6=O)c(O)cc(O)c3c(O)c2C(=O)C1C (stereo not given)	i	103.1	i	nt	i	55.8
COC(=O)C1=C(c2ccc(C(C)=O)cc2)C[C@@H]2CC[C@H]1N2C(=O)NCCOc1ccccc1Cl	i	nt	nt	nt	nt	nt
O=C(c1ccc(N2CC3CC(C2)c2cccc(=O)n2C3)c([N+](=O)[O-])c1)N1CCCC1 (stereo not given)	i	i	i	i	i	i
CN1CCN(C(=O)COc2ccc(S(=O)(=O)NCc3ccccc3)cc2Cl)CC1	i	i	75.4	i	i	i
COc1cc(/C=C2\C(=O)NC(=O)N(c3ccccc3)C2=O)c([N+](=O)[O-])cc1OC	nt	i	i	i	i	i
O=C1NC(=S)N(c2ccc(F)cc2)C(=O)/C1=C\c1ccoc1	nt	79.0	76.1	i	i	33.9
COc1ccc(CN2C(=O)NC(=O)/C(=C/c3ccc([N+](=O)[O-])o3)C2=O)cc1	nt	94.8	i	i	i	i
Cc1ccccc1NC(=O)NCCN1CC1	i	i	i	nt	i	i
O=S(=O)(c1ccccc1)N1CCN2CCCC2C1 (stereo not given)	i	nt	nt	nt	nt	nt
Cc1cccc(N2C(=O)NC(=O)/C(=C/c3ccc([N+](=O)[O-])o3)C2=O)c1	47.5	71.9	i	i	i	i
COC(=O)C1=C(c2ccc(Cl)c(C(F)(F)F)c2)C[C@@H]2CC[C@H]1N2C(=O)NC1CCCCC1	i	nt	nt	nt	nt	nt
O=C(Cc1ccccc1)N1CCN(CC2CC3C=CC2C3)CC1 (stereo not given)	i	i	i	i	i	i
O=C1NC(=O)C(=Cc2ccc(-c3ccc(F)cc3O)o2)C(=O)N1	i	nt	nt	nt	nt	nt
O=C(Nc1cccnc1)c1c(O)c2c(n(Cc3ccccc3)c1=O)CCCC2	i	i	i	i	i	61.2
CC(Cc1ccccc1)NCC(=O)Nc1cc(N(C)C)nc2ccccc12 (stereo not given)	i	i	i	nt	72.2	i
S=P(NC1CCCCC1)(N1CC1)N1CC1	48.4	i	i	nt	i	i
O=C1/C(=C\c2ccc(Cl)c(Cl)c2)N2CCC1CC2	i	i	i	nt	54.3	i
CN1CCC(N(C)c2ncnc3ccc(Br)cc23)CC1	nt	i	i	i	i	i
COc1cc(N2CCOCC2)ccc1C=C1C(=O)NC(=O)NC1=O	i	i	i	42.0	i	i
Cc1ccc(N2C(=O)/C(=C/c3ccc(CN(CCC#N)S(C)(=O)=O)o3)C(=O)NC2=S)cc1C	i	65.9	i	i	i	i
NC(=O)Cn1cc(C(=O)c2ccccc2)c2ccccc21	i	nt	nt	nt	nt	nt
Cc1cccc(N2C(=O)/C(=C/c3ccc(CN(CCC#N)S(C)(=O)=O)o3)C(=O)NC2=S)c1	i	52.6	i	i	i	i
CC1CCN(S(=O)(=O)c2ccc(NN=C(C#N)C#N)cc2)CC1	i	i	i	i	i	i
CCOc1ccc(N2C(=O)/C(=C/c3ccc(C)o3)C(=O)NC2=S)cc1	i	nt	nt	nt	nt	nt
O=C1NC(=S)N(C2CC2)C(=O)/C1=C/c1ccc2c(c1)CCN2CCCCl	i	109.5	i	i	88.0	i
COc1ccc(C=O)cc1	i	nt	nt	nt	nt	nt
O=C(Cc1ccccc1)N1CCN(CC2CC=CCC2)CC1 (stereo not given)	i	i	77.2	i	i	i
